Tgondii IFNg – blocks Toxoplasma gondii growth in the presence of IFN-gamma | hit rate 3.8% among 69,000 | activity change, negative = inhibition, % (concentration not given with the values) | Toxoplasma gondii growth in IFN-gamma-treated host cells; stronger effect = lower value; in the data active means activity change below about -70%, passing the limit was not always enough;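 further: host cells are HeLa cells infected with Toxoplasma gondii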
Starred values were filed as active, the others as inactive; ! = not confirmed by another sample. The full list was thinned out, with hits kept by preference.

Screening Cc1ccc(C2c3[nH]c4ccccc4c3CCN2C(=O)COc2ccccc2)cc1 (stereo not given) returned Tgondii IFNg -117*.
Screening O=C(Nc1cccc(Cl)c1)N1CCN(CCO)CC1 returned Tgondii IFNg 7.
COc1ccccc1Cc1nnc(NC(=O)c2cccc(CN3CCCC3=O)c2)s1 was read as Tgondii IFNg -7.
Clc1ccc(-c2nc(N3CCN(C4CCCCC4)CC3)c3ccccc3n2)cc1 was read as Tgondii IFNg 14.
COc1cccc(S(=O)(=O)N(C)C[C@@H]2OCc3ccccc3-c3c(n(C)c4ccccc34)C(=O)N([C@@H](C)CO)C[C@@H]2C)c1 was read as Tgondii IFNg -43.
Screening CCN(CC)c1ccc2ccc(C(=O)N(CCOC)CCOC)cn12 returned Tgondii IFNg -8.
CC(NC(=O)CCc1nc(-c2ccncc2)no1)C1CC2CCC1C2 (stereo not given) was read as Tgondii IFNg 10.
`COc1ccccc1-c1ccc(NCCn2cccn2)nn1` gave Tgondii IFNg 1.
CCCCCCCCCCCCCCCC[n+]1ccccc1 was read as Tgondii IFNg -91*.
Screening Cn1cc(CN(Cc2ccc(-n3ccnc3)cc2)C2CC2)cn1 returned Tgondii IFNg 58.
For COCC1COCCC12CCN(C(=O)c1ccc(C)nc1)CC2 (stereo not given) the results were Tgondii IFNg -51.
Screening Cc1ccc2[nH]nc(C(=O)N3CCCC3c3ccc(Cc4ccccc4F)cn3)c2c1 (stereo not given) returned Tgondii IFNg -105*.
For COc1ccc(C(=O)N2CCc3c([nH]c4ccccc34)C2c2ccc(SC)cc2)cc1 (stereo not given) the results were Tgondii IFNg -105*.
`Cc1nc(C)n(CC(C)C(=O)N2CCc3[nH]nc(-c4ccccc4F)c3C2)n1` (stereo not given) gave Tgondii IFNg 0.
Screening COc1ccc(NC(=O)Cn2ncc3c(N4CCN(c5ccccn5)CC4)ncnc32)cc1Cl returned Tgondii IFNg 120.
For CC(C)OCCCNC(=O)Cn1c(-c2cccs2)cc2cccnc21 the results were Tgondii IFNg 94.
CC/C(=C(\c1ccc(O)cc1)c1ccc(OCCN(C)C)cc1)c1ccccc1 was read as Tgondii IFNg -98*.
For CC[C@H](NC(=O)c1c(C)c(-c2ccccc2)nc2ccccc12)c1ccccc1 the results were Tgondii IFNg -12.
For CC(C)CNC(=O)c1cc2c(s1)CCN2C(=O)C1CC1 the results were Tgondii IFNg -3.
Screening Cn1ncc(CN2CCN(S(=O)(=O)c3ccccc3)CC2)c1C1CC1 returned Tgondii IFNg -6.
COc1ccc(CCCNC(=O)c2ccc(N3CC(O)C3)nc2)cc1 was read as Tgondii IFNg -1.
C[C@]12CCC3c4ccc(O)cc4CCC3C1CCC2=O (stereo not given in full) was read as Tgondii IFNg -79*.
For COc1cc(-c2noc(-c3nnn(Cc4nc(-c5ccccc5)oc4C)c3C)n2)ccc1OC(C)C the results were Tgondii IFNg 2.
For CC(C)Oc1ccc(NC(=O)c2cc(-c3cnc(-c4cccnc4)nc3)cn2C)cc1 the results were Tgondii IFNg -17.
Screening O=S(=O)(c1ccccc1)C1(c2n[nH]c(CCc3ccccc3)n2)CC1 returned Tgondii IFNg -5.
c1ccc(-c2nnc(-c3nc(NCc4ccco4)c4ccccc4n3)o2)cc1 was read as Tgondii IFNg inactive.
Screening CO[C@@H]1CN(C)C(=O)c2cc(NC(=O)C3CCCCC3)ccc2OC[C@H](C)N(Cc2cccnc2)C[C@H]1C returned Tgondii IFNg 27.
For Cc1ccccc1S(=O)(=O)N1C[C@@H]2N[C@H](C1)C2c1ccc(-c2cccc(C#N)c2)cc1 (stereo not given in full) the results were Tgondii IFNg -71*!.
Screening COc1cc(Nc2c(C#N)cnc3cc(OCCCN4CCN(C)CC4)c(OC)cc23)c(Cl)cc1Cl returned Tgondii IFNg -79*.
`CCOC(=O)c1c(C)oc2cc(Br)c(OC(C)C(=O)OCC)cc12` (stereo not given) gave Tgondii IFNg -10.
`COC(=O)c1cc2n(n1)CCCN(C(=O)c1cc(C)[nH]c(=O)c1)C2` gave Tgondii IFNg 5.
COc1ccc(C)cc1S(=O)(=O)NCCc1csc(-c2ccc(Cl)cc2)n1 was read as Tgondii IFNg 32.
For Cc1cnc(C)c(N2CCN(Cc3c(CO)cnc(C)c3O)CC2)n1 the results were Tgondii IFNg -4.
For O=C(Nc1ccc2c(c1)CCC2)C1CC(=O)N(CCc2c[nH]c3ccc(Cl)cc23)C1 (stereo not given) the results were Tgondii IFNg -111*.
`O=c1cc(-c2ccccc2)oc2cc(O)ccc12` gave Tgondii IFNg 28.
Screening NC(=O)C(c1ccccc1)C1CCCC1 (stereo not given) returned Tgondii IFNg 10.
For CC(C)(C)C1CCc2[nH]nc(C(=O)Nc3ccccc3OCc3ccccn3)c2C1 (stereo not given) the results were Tgondii IFNg -79*.
Screening COc1ccc(Nc2nc(-c3nnc(-c4cccc(C)c4)o3)nc3ccccc23)cc1 returned Tgondii IFNg inactive.
For COCCN1C(=O)CCC12CCCN(C(=O)NCc1ccccc1)CC2 (stereo not given) the results were Tgondii IFNg 1.
Screening CC1(C)Oc2ccc3ccc(=O)oc3c2C(N2CCCCC2)C1O (stereo not given) returned Tgondii IFNg -8.
CCCn1c(=O)c(-c2nc(-c3cccc(Br)c3)no2)c(O)c2ccccc21 was read as Tgondii IFNg 7.
CC(C)C1CN(CCC(=O)O)CCCN1Cc1ccc(F)cc1 (stereo not given) was read as Tgondii IFNg -50.
Cc1ccc(C(=O)CSc2nnc(-c3ccncc3)n2C)cc1 was read as Tgondii IFNg -3.
For CC(C)NC(=O)[C@@H]1C[C@@H](N)CN1C(=O)c1cnn2ccccc12 the results were Tgondii IFNg -10.
Screening O=S(=O)(NCCN1CCOCC1)c1cccc(C(F)(F)F)c1 returned Tgondii IFNg -6.
COc1cccc(OC)c1C(=O)NCCc1csc(-c2ccc(F)cc2)n1 was read as Tgondii IFNg 36.
Screening COc1ccc(NC(=O)c2nnn(Cc3nc(-c4ccccc4)oc3C)c2C)c(OC)c1 returned Tgondii IFNg 86.
COc1ccc(-c2nc(C)c(CCNC(=O)c3ccc([N+](=O)[O-])cc3)s2)cc1OC was read as Tgondii IFNg inactive.
For CCc1nc(C)c(C(=O)N(C)Cc2snnc2C)o1 the results were Tgondii IFNg -27.
For O=C(c1ccccc1Br)N1CCc2c([nH]c3ccccc23)C1c1ccc(Cl)cc1 (stereo not given) the results were Tgondii IFNg 358.
Screening CCOc1ccc(-c2nc3c(s2)CN(C(=O)Nc2ccccc2CC)CC3)cc1 returned Tgondii IFNg -4.
`COc1cccc(-c2nc3cnccn3c2NCCC(=O)N2CCC3(CC2)OCCO3)c1` gave Tgondii IFNg -26.
`Nc1ncnc2c1ncn2CCOCP(=O)(O)O` gave Tgondii IFNg 8.
`CCCCn1c(=O)c2c(nc3n2CCCN3CCc2ccccc2)n(C)c1=O` gave Tgondii IFNg -97*.
CO[C@@H]1CN(C)C(=O)c2ccc(NC(=O)c3nc4ccccc4s3)cc2OC[C@@H](C)N(Cc2cccnc2)C[C@H]1C was read as Tgondii IFNg -85*.
`O=C(NCc1cn[nH]c1-c1ccc(Cl)cc1)C1CC2(CCNCC2)CN1` (stereo not given) gave Tgondii IFNg 2.
Cc1cccc(-c2cc3nc4c(c(=O)n3[nH]2)CCC4)c1 was read as Tgondii IFNg -100*.
Screening Cc1ccc(F)cc1NC(=O)c1nnn(Cc2nc(-c3ccc(OC(C)C)cc3)oc2C)c1C returned Tgondii IFNg 150.
Cc1ccccc1Nc1nnc(-c2ccccc2)c(-c2ccccc2)n1 was read as Tgondii IFNg 15.
`O=C1NCC2(CCN(C(=O)CC3CCc4ccccc43)CC2)O1` (stereo not given) gave Tgondii IFNg -12.
COc1cccc(NC(=O)CN2CCC3(CC2)N=C(c2ccc(Cl)cc2)C(=O)N3)c1 was read as Tgondii IFNg 24.

Screening data (PubChem)
